Test results as given in PubChem BioAssay AID1159580 (chemical genetic matrix, 2015).
Hit rate of the full screen: of about 5,500 compounds, about 2,000 (36%) were called active. About 18% were inconclusive and are not listed. No stated cut-off is given here; in the data, active means normalized growth mostly below about 0.91 (no sharp cut-off); inconclusive means no clear call, values can overlap the other calls; inactive means mostly above about 0.92. This is one part of the list.

Assay: chemical genetic growth profiling, strain panel (AID 1159580);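 further: tested at 20 µM; growth read once vehicle control cultures reached saturation at 30 °C; 1 = growth at the plate median or of vehicle wells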
Details: growth OD

Measured: normalized growth

Cc1occc(=O)c1O
inactive: S. cerevisiae deletion strains, locus YKL009W, strain mrt4, stronger effect = lower value 1.01 | S. cerevisiae deletion strains, locus YKL068W, stronger effect = lower value 1 | S. cerevisiae deletion strains, locus YKL085W, strain MDH1 (second series), stronger effect = lower value 1 | S. cerevisiae deletion strains, locus YKL085W, strain MDH1, stronger effect = lower value 1 | S. cerevisiae deletion strains, locus YKL160W, strain elf1, stronger effect = lower value 0.962 | S. cerevisiae deletion strains, locus YKR001C, strain vps1, stronger effect = lower value 1.03 | S. cerevisiae deletion strains, locus YKR026C, strain gcn3, stronger effect = lower value 0.97 | S. cerevisiae deletion strains, locus YKR091W, strain srl3, stronger effect = lower value 0.962 | S. cerevisiae deletion strains, locus YLL001W, strain dnm1, stronger effect = lower value 0.96 | S. cerevisiae deletion strains, locus YLL026W, stronger effect = lower value 0.961 | S. cerevisiae deletion strains, locus YLL041C, strain sdh2, stronger effect = lower value 0.977 | S. cerevisiae deletion strains, locus YLR027C, strain aat2, stronger effect = lower value 0.97 | S. cerevisiae deletion strains, locus YLR039C, strain RIC1, stronger effect = lower value 1.01 | S. cerevisiae deletion strains, locus YLR058C, strain SHM2, stronger effect = lower value 1.01 | S. cerevisiae deletion strains, locus YLR102C, strain apc9, stronger effect = lower value 1.01 | S. cerevisiae deletion strains, locus YLR113W, strain HOG1, stronger effect = lower value 1.03 | S. cerevisiae deletion strains, locus YLR221C, strain rsa3, stronger effect = lower value 0.96 | S. cerevisiae deletion strains, locus YLR258W, strain gsy2, stronger effect = lower value 0.973 | S. cerevisiae deletion strains, locus YLR262C, strain YPT6 (second series), stronger effect = lower value 0.964 | S. cerevisiae deletion strains, locus YLR262C, strain YPT6, stronger effect = lower value 1.01 | S. cerevisiae deletion strains, locus YLR268W, strain sec22, stronger effect = lower value 1.01 | S. cerevisiae deletion strains, locus YLR320W, strain mms22, stronger effect = lower value 0.95 | S. cerevisiae deletion strains, locus YLR330W, strain CHS5, stronger effect = lower value 0.999 | S. cerevisiae deletion strains, locus YLR342W, strain FKS1 (second series), stronger effect = lower value 1 | S. cerevisiae deletion strains, locus YLR342W, strain FKS1, stronger effect = lower value 0.974 | S. cerevisiae deletion strains, locus YLR357W, strain rsc2, stronger effect = lower value 0.941 | S. cerevisiae deletion strains, locus YLR370C, strain arc18, stronger effect = lower value 0.98 | S. cerevisiae deletion strains, locus YLR371W, strain rom2, stronger effect = lower value 1.02 | S. cerevisiae deletion strains, locus YLR384C, strain iki3, stronger effect = lower value 0.969 | S. cerevisiae deletion strains, locus YLR418C, strain cdc73, stronger effect = lower value 1.03 | S. cerevisiae deletion strains, locus YML016C, strain PPZ1, stronger effect = lower value 1 | S. cerevisiae deletion strains, locus YML032C, strain rad52, stronger effect = lower value 1.01 | S. cerevisiae deletion strains, locus YML120C, strain ndi1, stronger effect = lower value 0.95 | S. cerevisiae deletion strains, locus YML124C, strain tub3, stronger effect = lower value 1.01 | S. cerevisiae deletion strains, locus YMR058W, strain fet3, stronger effect = lower value 0.971 | S. cerevisiae deletion strains, locus YMR078C, strain ctf18, stronger effect = lower value 1.01 | S. cerevisiae deletion strains, locus YMR125W, strain sto1, stronger effect = lower value 0.935 | S. cerevisiae deletion strains, locus YMR129W, stronger effect = lower value 0.972 | S. cerevisiae deletion strains, locus YMR205C, strain PFK2, stronger effect = lower value 0.948 | S. cerevisiae deletion strains, locus YMR223W, strain ubp8, stronger effect = lower value 0.998 | S. cerevisiae deletion strains, locus YMR231W, strain pep5, stronger effect = lower value 0.976 | S. cerevisiae deletion strains, locus YMR307W, strain GAS1, stronger effect = lower value 0.968 | S. cerevisiae deletion strains, locus YNL067W, strain RPL9B, stronger effect = lower value 1 | S. cerevisiae deletion strains, locus YNL071W, strain lat1, stronger effect = lower value 0.979 | S. cerevisiae deletion strains, locus YNL128W, strain TEP1, stronger effect = lower value 1.03 | S. cerevisiae deletion strains, locus YNL183C, strain NPR1, stronger effect = lower value 0.97 | S. cerevisiae deletion strains, locus YNL209W, strain ssb2, stronger effect = lower value 0.971 | S. cerevisiae deletion strains, locus YNL233W, strain BNI4, stronger effect = lower value 1.01 | S. cerevisiae deletion strains, locus YNL248C, strain rpa49, stronger effect = lower value 0.975 | S. cerevisiae deletion strains, locus YNL250W, strain rad50, stronger effect = lower value 1 | S. cerevisiae deletion strains, locus YNL271C, strain bni1, stronger effect = lower value 1.02 | S. cerevisiae deletion strains, locus YNL298W, strain CLA4, stronger effect = lower value 1.05 | S. cerevisiae deletion strains, locus YNL307C, strain MCK1, stronger effect = lower value 1.02 | S. cerevisiae deletion strains, locus YNL322C, strain KRE1 (second series), stronger effect = lower value 0.943 | S. cerevisiae deletion strains, locus YNL322C, strain KRE1, stronger effect = lower value 1 | S. cerevisiae deletion strains, locus YNR049C, strain mso1, stronger effect = lower value 0.958 | S. cerevisiae deletion strains, locus YNR052C, strain pop2, stronger effect = lower value 1.01 | S. cerevisiae deletion strains, locus YOL012C, strain htz1 1.37 | S. cerevisiae deletion strains, locus YOL147C, strain pex11, stronger effect = lower value 1.01 | S. cerevisiae deletion strains, locus YOR001W, strain rrp6, stronger effect = lower value 0.983 | S. cerevisiae deletion strains, locus YOR061W, strain CKA2, stronger effect = lower value 1.01 | S. cerevisiae deletion strains, locus YOR069W, strain VPS5, stronger effect = lower value 1.01 | S. cerevisiae deletion strains, locus YOR070C, strain gyp1, stronger effect = lower value 0.969 | S. cerevisiae deletion strains, locus YOR080W, strain dia2, stronger effect = lower value 0.961 | S. cerevisiae deletion strains, locus YOR083W, strain WHI5, stronger effect = lower value 0.952 | S. cerevisiae deletion strains, locus YOR106W, strain vam3, stronger effect = lower value 0.942 | S. cerevisiae deletion strains, locus YOR136W, strain idh2, stronger effect = lower value 1.02 | S. cerevisiae deletion strains, locus YOR144C, strain elg1, stronger effect = lower value 1.01 | S. cerevisiae deletion strains, locus YOR184W, strain ser1, stronger effect = lower value 1.03 | S. cerevisiae deletion strains, locus YOR231W, strain MKK1, stronger effect = lower value 1.02 | S. cerevisiae deletion strains, locus YOR265W, strain rbl2, stronger effect = lower value 0.971 | S. cerevisiae deletion strains, locus YOR270C, strain vph1, stronger effect = lower value 0.931 | S. cerevisiae deletion strains, locus YOR290C, strain snf2, stronger effect = lower value 0.916 | S. cerevisiae deletion strains, locus YOR316C, strain cot1, stronger effect = lower value 1.01 | S. cerevisiae deletion strains, locus YPL051W, strain arl3, stronger effect = lower value 0.973 | S. cerevisiae deletion strains, locus YPL055C, strain LGE1, stronger effect = lower value 1.01 | S. cerevisiae deletion strains, locus YPL078C, strain atp4, stronger effect = lower value 0.968 | S. cerevisiae deletion strains, locus YPL106C, strain sse1, stronger effect = lower value 0.924 | S. cerevisiae deletion strains, locus YPL240C, strain hsp82, stronger effect = lower value 0.983 | S. cerevisiae deletion strains, locus YPL241C, strain CIN2, stronger effect = lower value 1 | S. cerevisiae deletion strains, locus YPL256C, strain CLN2, stronger effect = lower value 1.01 | S. cerevisiae deletion strains, locus YPR119W, strain clb2, stronger effect = lower value 1 | S. cerevisiae deletion strains, locus YPR141C, strain kar3, stronger effect = lower value 1 | S. cerevisiae deletion strains, locus YPR163C, strain tif3, stronger effect = lower value 1 | S. cerevisiae deletion strains, locus YPR167C, strain met16, stronger effect = lower value 1.01 | S. cerevisiae deletion strains, strain wtn01, stronger effect = lower value 0.993 | S. cerevisiae strains, strain wild type, stronger effect = lower value 1
